Assay results from PubChem BioAssay AID2280 (The Scripps Research Institute Molecular Screening Center, 2010).
About 1,400 (0.44%) of roughly 320,000 compounds were called active. Only a selection was taken, and actives are over-represented in it overall. Unmarked numbers belong to inactive results.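 The calls were made as follows: active = percent inhibition above a per-plate cutoff, the plate mean of test compounds plus 3 SD (cut at about 30% in these data); inactive = the rest.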

The compounds below were run against Female germline-specific tumor suppressor gld-1 (Caenorhabditis elegans) (UniProt Q17339) (assay: GLD-1/TGE RNA complex disruptors, primary screen, biochemical, fluorescence polarization (AID 2280;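 also: 0% = DMSO wells with GLD-1 and probe and 100% = wells lacking GLD-1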)). Details: purified GLD-1 + fluorescein TGE RNA, at 5.96 µM, hits give high values.
Female germline-specific tumor suppressor gld-1 (Caenorhabditis elegans), sequence (Q17339 whole entry, looked up): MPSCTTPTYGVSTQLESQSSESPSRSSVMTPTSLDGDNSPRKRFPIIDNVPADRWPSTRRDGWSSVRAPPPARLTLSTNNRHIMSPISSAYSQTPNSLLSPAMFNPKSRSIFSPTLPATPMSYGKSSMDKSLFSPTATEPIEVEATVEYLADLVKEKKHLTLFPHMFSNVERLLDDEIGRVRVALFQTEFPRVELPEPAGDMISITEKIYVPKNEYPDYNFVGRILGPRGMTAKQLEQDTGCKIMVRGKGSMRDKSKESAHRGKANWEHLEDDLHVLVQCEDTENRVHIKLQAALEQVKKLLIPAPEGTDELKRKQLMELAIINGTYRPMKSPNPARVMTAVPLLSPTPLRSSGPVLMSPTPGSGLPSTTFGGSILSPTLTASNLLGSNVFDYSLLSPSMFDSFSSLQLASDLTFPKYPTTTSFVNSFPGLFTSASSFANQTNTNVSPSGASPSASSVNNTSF
`O=C(OCC1O[C@@H](OC(=O)c2cc(O)c(O)c(O)c2)[C@@H](OC(=O)c2cc(O)c(O)c(O)c2)[C@@H](OC(=O)c2cc(O)c(O)c(O)c2)[C@@H]1OC(=O)c1cc(O)c(O)c(O)c1)c1cc(O)c(O)c(O)c1` (some centres undefined) was tested, and the inhibition was 34.6% (active). `COc1cccc(Nc2ncccc2C(=O)O)c1` was tested, and the inhibition was 3.26%. For `O=C(COC(=O)C1CC2CCCC(C1)C2=O)NC(=O)c1ccccc1` (centres undefined), the inhibition was 0.04%. In the case of `COc1cccc2cc(C(C)N(CCCN3CCOCC3)C(=O)Nc3ccc(Cl)cc3)oc12` (centres undefined), the inhibition is reported as 2.92%. `C=CCN(Cc1nc(-c2cc(OC)c3c(c2)OCO3)oc1C)C1CCS(=O)(=O)C1` (centres undefined) was tested, and the inhibition was 3%. Work on `O=c1cc(CO)oc(C(Nc2cccc([N+](=O)[O-])c2)c2ccccn2)c1O` (centres undefined) yielded an inhibition of 25.3%. `COc1ccc(Cl)cc1NC(=O)COC(=O)c1ccc(Br)o1` was tested, and the inhibition was -3.63%. With `CC(=O)c1c(C)[nH]c(C(=O)CN2C(=O)NC(C)(C)C2=O)c1C` the inhibition was 1.35%. `COc1cc2c(-c3ccc4c(c3)OCO4)c(-c3ccsc3)oc(=O)c2cc1OC` was tested, and the inhibition was 0.87%. `COCCN1C=C2C(=O)C(C)(OC(=O)C3CCCC3)C(=O)C=C2C=C1c1ccsc1` (centres undefined) gave an inhibition of 23.1%. Compound `CCN(CC(=O)Nc1ccccc1OC)C(=O)Cn1cnc2ccccc2c1=O` has an inhibition of 4.15%. `O=C(COC(=O)c1cccc(Br)c1)Nc1cccc2c1C(=O)c1ccccc1C2=O` gave an inhibition of 7.63%. `Cc1ccc(C(=O)NC(=S)Nc2ccccc2C)cc1` gave an inhibition of -1.38%. With `Cc1ccc(S(=O)(=O)c2c[nH]c3ccc(Cl)cc3c2=O)cc1` the inhibition was 1.43%. `Cc1ccc(CNC(=O)c2ccc3c(c2)S(=O)(=O)c2ccccc2C3=O)cc1` was tested, and the inhibition was -2.48%. In the case of `CCOc1ccc(C(=O)NC2CCN(C(=O)Nc3ccccc3OC)CC2)cc1`, the inhibition is reported as 0.46%. `COC(=O)CCCC1=CC2=CC(=O)C(C)(OC(=O)c3cccs3)C(=O)C2=CN1CC(C)C` (centres undefined) showed an inhibition of 5.88%. For `CCOCC(=O)NCc1ccc2c(c1)cc(C)n2C`, the inhibition was 25.6%. `CCOC(=O)Cc1csc(SCC(=O)NC(C)C23CC4CC(CC(C4)C2)C3)n1` (centres undefined) showed an inhibition of -5.16%. `COc1cccc(NC(=O)C(=O)c2cn(CC(=O)N3CCOCC3)c3ccccc23)c1` was tested, and the inhibition was 9.65%. In the case of `C=CCSc1nnc(N2C(=O)C(O)=C(C(=O)c3ccco3)C2c2ccc(F)cc2)s1` (centres undefined), the inhibition is reported as 44.5% (active). `C[C@H]1CN([C@@H](C)CO)C(=O)Cc2cc(NS(C)(=O)=O)ccc2O[C@@H]1CN(C)CC1CC1` showed an inhibition of 0.15%. For `Cc1ccc(/C=N/NC(=O)COc2ccccc2-c2ccccc2)cc1`, the inhibition was 52.5% (active). `COc1ccc(C(=O)CN2C(=O)NC3(CCc4ccccc43)C2=O)c(OC)c1` (centres undefined) gave an inhibition of 0.18%. Compound `O=C(Nc1ccccc1)N1CCN(C(=O)Nc2ccccc2)CC1` has an inhibition of 3.08%. `C1=C(N2CCOCC2)/C(=C/c2nc3ccccc3[nH]2)CC1` was tested, and the inhibition was 72.7% (active). With `CC1CCN(C(=O)Cn2nnnc2CN2CCOCC2)CC1` the inhibition was 0.79%. With `COc1ccccc1CNS(=O)(=O)CC12CCC(CC1=O)C2(C)C` (centres undefined) the inhibition was -1.89%. `CCCCc1ccc(S(N)(=O)=O)cc1` gave an inhibition of 6.14%. For `CCOC(=O)C1CCN(C(=O)CC2C(=O)N(Cc3ccccc3)C(C)c3nc4ccccc4n32)CC1` (centres undefined), the inhibition was 3.57%. In the case of `CCC(CO)Oc1cc(NCc2ccccc2)c2ncn(C3CCCC3)c2c1` (centres undefined), the inhibition is reported as 5.5%. In the case of `CCN1CC=C2C(C#N)=C(N)C(C#N)(C#N)[C@H](c3ccoc3)[C@H]2C1`, the inhibition is reported as 106% (active). `C=CCOc1cccc(C2C(C(=O)c3ccc(C)o3)=C(O)C(=O)N2CCCn2ccnc2)c1` (centres undefined) showed an inhibition of 5.89%. Work on `CC1(OC(=O)C2CCCC2)C(=O)C=C2C=C(c3ccc(C#N)cc3)OC=C2C1=O` (centres undefined) yielded an inhibition of 17.8%. `CSCCNC(=O)c1ccc2nc(Cc3ccccc3F)oc2c1` showed an inhibition of -1.35%. `CC1(C)Cc2c(C#N)c(SCc3nc4ccccc4[nH]3)nc(N3CCOCC3)c2CO1` gave an inhibition of -7.37%. For `C=CCSc1nc2c(c(=O)[nH]c(=O)n2C)n1Cc1ccccc1`, the inhibition was -0.99%. `CCN1CCC2(CC1)N=C(c1ccc(F)cc1)C(=S)N2C(=O)c1ccc(C)cc1` showed an inhibition of 7.8%. In the case of `Cc1oc2c(c1C(=O)N1CCOCC1)C(=O)c1ccccc1C2=O`, the inhibition is reported as -4.37%. `CCOC(=O)N1CCN(c2cc(C)c([N+](=O)[O-])cc2F)CC1` showed an inhibition of -3.69%. `CC(=O)Nc1nc2ccccc2n1Cc1ccc(C)cc1` was tested, and the inhibition was 0.42%. In the case of `Oc1ccc2ccccc2c1N=Nc1nccs1`, the inhibition is reported as 33.5% (active). `CCN(CC(=O)Nc1ccccc1OC)C(=O)CC1CC2CCC1C2` (centres undefined) showed an inhibition of -0.14%. For `C[n+]1ccc(/C=C/c2c[nH]c3ccccc23)cc1`, the inhibition was 55.5% (active). `Cc1cc(NC(=O)CSc2nc3c(cc2C#N)CCCCC3)no1` showed an inhibition of 6.13%. In the case of `COC(=O)C1CCN(C(=O)c2cc(=O)[nH]c3ccccc23)CC1`, the inhibition is reported as 4.47%. Work on `CC(C)N(C)C(=O)CCc1nnc(CCc2c[nH]c3ccccc23)o1` yielded an inhibition of 7.03%. `NS(=O)(=O)c1ccc(N=Nc2c(O)[nH]c3ccc(Br)cc23)cc1` was tested, and the inhibition was 15.6%. `CC(C)(C)OC(=O)NCCCC1=CC2=CC(=O)C(C)(OC(=O)c3ccco3)C(=O)C2=CO1` (centres undefined) was tested, and the inhibition was 86.5% (active). Work on `COc1ccc(NS(=O)(=O)c2ccc(F)cc2F)cn1` yielded an inhibition of -1.42%. `Cc1cc(C)c(S(=O)(=O)N2CCCC2CNC(=O)c2ccc3c(c2)OCO3)c(C)c1` (centres undefined) gave an inhibition of -0.56%. For `CC1CCN(c2c(NCc3ccc(C(=O)NCc4ccccc4)cc3)c(=O)c2=O)CC1`, the inhibition was -1.64%. `Cc1cc(N2CCN(S(=O)(=O)c3ccc(C)c(C)c3)CC2)c2ccccc2n1` gave an inhibition of 1.62%. With `Brc1ccc(C2=CC(c3ccco3)n3ncnc3N2)cc1` (centres undefined) the inhibition was 158% (active). `COc1cc(C(=O)NCc2ccc3c(c2)cc(C)n3C)cc(OC)c1OC` was tested, and the inhibition was 34.8% (active). `O=C(COC(=O)c1ccncc1)Nc1ccc2c(c1)OCO2` showed an inhibition of -0.85%. In the case of `Cc1ccc(/C=N/NC(=O)CSc2nc3ccccc3o2)cc1`, the inhibition is reported as 13.4%. With `Cc1ccc(S(=O)(=O)C(C#N)c2nc3ccccc3nc2N2CCCC2)cc1C` (centres undefined) the inhibition was 54.9% (active). Compound `COc1cc(C2C(C(=O)c3ccco3)=C(O)C(=O)N2c2cc(C)on2)ccc1OCc1ccccc1` (centres undefined) has an inhibition of -1.87%. Compound `CC(C(=O)NCC1CCCCC1)N(C)Cc1cccc(Cl)c1` (centres undefined) has an inhibition of 4.56%. Compound `O=S(=O)(c1ccc(Cl)cc1)N1CCCN(c2ccc(C(F)(F)F)cn2)CC1` has an inhibition of 3.79%. Compound `O=C(Nc1cccc(F)c1)[C@@H]1CCCN1` has an inhibition of 4.36%. In the case of `Cc1ccc(C2(C)NC(=O)N(CC(=O)N3CC(=O)Nc4ccccc43)C2=O)cc1` (centres undefined), the inhibition is reported as -0.04%. With `CCOc1ccc(CNC(=O)C2CCC(=O)N2C2CCCC2)cc1OC` (centres undefined) the inhibition was 7.99%. `COC(=O)CCCC1=CC2=C(c3ccccc3)C(=O)C(C)(OC(=O)C3CCCC3)C(=O)C2=CN1c1ccc(OC)cc1` (centres undefined) was tested, and the inhibition was 7.24%. Compound `Cc1ccc(S(=O)(=O)Nc2nc(CN3CCOCC3)nc3sc(C)c(C)c23)cc1` has an inhibition of -15.1%. `COc1cc(NC(=O)COC(=O)c2ccc([N+](=O)[O-])s2)cc(OC)c1OC` gave an inhibition of 4.4%. `CCSc1nc2sc3c(c2c(=O)[nH]1)CC(C)(C)OC3` gave an inhibition of -5.06%. Work on `CCN1CCN(c2ccc(S(=O)(=O)N3CCCCC3)cc2NC(=O)Cc2c(Cl)cccc2Cl)CC1` yielded an inhibition of -0.26%. Work on `CCC(C)[C@H](NC(=O)N1CCn2c1nc1ccccc12)C(=O)NCc1ccc(OC)cc1` (some centres undefined) yielded an inhibition of 12.5%. For `CCOC(=O)N1CCN(Cc2nnc(-c3ccccc3Cl)o2)CC1`, the inhibition was -10.5%. `CC/C(=N/Nc1ccccc1)c1cnnc(SC)n1` showed an inhibition of 2.17%. `N#C/C(=C(\O)C(F)(F)F)c1nnc2n1CCCCC2` was tested, and the inhibition was 51.1% (active). Work on `CCOC(=O)c1nc(Nc2ccc(C(=O)OC)cc2)c2ccccc2n1` yielded an inhibition of -1.24%. `O=C(Nc1cccc(F)c1)N1C2CCC1CC(O)(c1cccnc1)C2` (centres undefined) was tested, and the inhibition was -5.02%. In the case of `O=C(C1=C(O)C(=O)N(c2ncccn2)C1c1cccs1)c1ccco1` (centres undefined), the inhibition is reported as 110% (active). `CCCN1CC=C2C(C#N)=C(N)C(C#N)(C#N)C(c3cc(OC)ccc3OC)C2C1` (centres undefined) was tested, and the inhibition was 49% (active). In the case of `CC1CN(C(=O)CCC(=O)NCCCN2CCC(Cc3ccccc3)CC2)c2cc(Cl)ccc2O1` (centres undefined), the inhibition is reported as 5.77%. In the case of `Cc1cccc(N=C2NC(=O)CS2)c1C`, the inhibition is reported as 5.66%. In the case of `CCCn1c(O)c(CN2CCCC(C)C2)c(C)c(C#N)c1=O` (centres undefined), the inhibition is reported as 41.2% (active). In the case of `NS(=O)(=O)c1ccc(NC(=O)COC(=O)c2c3c(nc4ccccc24)/C(=C\c2ccc4c(c2)OCO4)CCC3)cc1`, the inhibition is reported as 105% (active). Work on `O=C(CSc1ccc2nnc(-c3ccccc3)n2n1)N1CCCc2ccccc21` yielded an inhibition of -1.09%. Work on `COCCn1c(SCC(=O)N2CCCCCC2)nc2c(c1=O)SCC2` yielded an inhibition of -2.72%. With `Cc1csc(/N=C/N(C)C)c1C#N` the inhibition was 7.85%. Compound `CCOc1ccc(NC(=O)c2cccc3c2C(=O)N(CC2CCCO2)C3)cc1` (centres undefined) has an inhibition of 2.1%. In the case of `COc1ccc(N2CC(C(=O)NCCN3C(=O)S/C(=C\c4cccnc4)C3=O)CC2=O)c(OC)c1` (centres undefined), the inhibition is reported as 118% (active). Work on `Cc1ccc(-c2nnc(Nc3ccc(C(=O)N(C)C)cc3)c3ccccc23)cc1S(N)(=O)=O` yielded an inhibition of 6.66%. In the case of `CC/C(C)=N/Nc1nc2sc3c(c2c(=O)[nH]1)CC(C)(C)OC3`, the inhibition is reported as 62.3% (active). `O=C(NCCN1CCOCC1)[C@H](Cc1ccccc1)N1C(=O)c2ccccc2C1=O` was tested, and the inhibition was 5.89%. `Cc1ccc(O)c(NC(=O)c2cc(-c3ccco3)on2)c1` was tested, and the inhibition was 1.89%. For `Cc1ccc(CNC(=O)C2CCCN2S(=O)(=O)c2ccc3c(c2)C(C)(C)C(=O)N3C)cc1` (centres undefined), the inhibition was -3.08%. In the case of `COc1cc([C@H](Cc2ccccc2)NC(C)=O)oc(=O)c1`, the inhibition is reported as 43.8% (active). Work on `COc1ccc(-c2nc(CS(=O)CC(=O)NCc3ccccc3)c(C)o2)cc1OC` (centres undefined) yielded an inhibition of -5.15%. `Cn1nc(-c2ccccc2)c(CSc2cccc(Cl)c2)c1Cl` was tested, and the inhibition was 3.82%.
